The values below come from PubChem BioAssay (EPA / NIEHS).

The term AC50 denotes the concentration at which the activity in the assay is half-maximal.

Molecules are shown by their SMILES. Calls of active or inactive are those of the source. How the source made its calls: active means hit-call score of the fitted dose curve at least 0.9, where 1 is the maximum; inactive means score below 0.9.

Read-out in experiment [1]: TIMP metallopeptidase inhibitor 1 (TIMP1), TIMP1 (gene 7076)
Put plainly: BSK_hDFCGF_TIMP1: BioMAP Diversity Plus: hDFCGF Assay for TIMP metallopeptidase inhibitor 1 (TIMP1) Biomarker Activity (AID 2283062). To be noted: primary human foreskin fibroblasts; actives raise or lower the signal. Put shortly: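 Primary human foreskin fibroblasts in the hDFCGF system were dosed with compound for 24 h, then TIMP-1 was measured by ELISA. Activity was fitted bidirectionally relative to DMSO control; parallel SRB staining assessed cytotoxicity.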

Read-out in experiment [2]: Monokine induced gamma interferon (MIG), CXCL9 (gene 4283)
In words: BSK_hDFCGF_MIG: BioMAP Diversity Plus: hDFCGF Assay for Monokine induced gamma interferon (MIG) Biomarker Activity (AID 2283063). As to conditions: primary human foreskin fibroblasts; actives raise or lower the signal. The gist of the method: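 ELISA read-out of MIG from primary human dermal fibroblasts 24 h post-dosing. Gain or loss of signal fitted bidirectionally, DMSO as baseline.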

Read-out in experiment [3]: Matrix Metallopeptidase 1 (MMP1), MMP1 (gene 4312)
Put plainly: BSK_hDFCGF_MMP1: BioMAP Diversity Plus: hDFCGF Assay for Matrix Metallopeptidase 1 (MMP1) Biomarker Activity (AID 2283064). To be noted: primary human foreskin fibroblasts; actives raise or lower the signal. Put shortly:
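hDFCGF primary fibroblasts (human foreskin); chemical added; 24 h; MMP1 by ELISA; bidirectional fit vs DMSO.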

Read-out in experiment [4]: Vascular cell adhesion molecule 1 (VCAM1), VCAM1 (gene 7412)
Put plainly: BSK_hDFCGF_VCAM1: BioMAP Diversity Plus: hDFCGF Assay for Vascular cell adhesion molecule 1 (VCAM1) Biomarker Activity (AID 2283065).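 On AC50: VCAM-1 protein level quantified by ELISA after 24 h chemical exposure.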 To be noted: primary human foreskin fibroblasts; actives raise or lower the signal. Put shortly:
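Primary human foreskin fibroblasts (hDFCGF system) were dosed with chemical and VCAM-1 was measured by ELISA 24 h later. Bidirectional curve fitting used DMSO as negative control and activity baseline.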

Read-out in experiment [5]: Plasminogen activator inhibitor-1 (PAI1), SERPINE1 (gene 5054)
In words: BSK_hDFCGF_PAI1: BioMAP Diversity Plus: hDFCGF Assay for Plasminogen activator inhibitor-1 (PAI1) Biomarker Activity (AID 2283066). To be noted: primary human foreskin fibroblasts; actives raise or lower the signal. The gist of the method:
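PAI-1 levels, determined by ELISA, served as the endpoint in human foreskin fibroblast cultures exposed to compound for 24 h, with DMSO as baseline.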

Read-out in experiment [6]: Intercellular Adhesion Molecule 1 (ICAM1), ICAM1 (gene 3383)
In words: BSK_KF3CT_ICAM1: BioMAP Diversity Plus: KF3CT Assay for Intercellular Adhesion Molecule 1 (ICAM1) Biomarker Activity (AID 2283067). As to conditions: primary human keratinocytes with fibroblasts; actives raise or lower the signal. Put shortly: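 Human keratinocyte plus foreskin fibroblast primary co-culture was exposed to chemical for 24 h. ICAM-1 was then quantified by ELISA, and the data were fit bidirectionally against DMSO as the negative control and baseline.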

Read-out in experiment [7]: Interferon-gamma inducible Protein 10 (IP10), CXCL10 (gene 3627)
In words: BSK_KF3CT_IP10: BioMAP Diversity Plus: KF3CT Assay for Interferon-gamma inducible Protein 10 (IP10) Biomarker Activity (AID 2283068). To be noted: primary human keratinocytes with fibroblasts; actives raise or lower the signal. Put shortly:
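ELISA read-out of IP-10 after 24 h chemical dosing of human skin primary co-culture (keratinocytes, foreskin fibroblasts). Gain or loss of signal relative to DMSO, bidirectional curve fit.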

The nature of experiment [8]: BSK_KF3CT_SRB: Viability Assessment in the BioMAP Diversity Plus: KF3CT Assay (AID 2283069).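 Further: total protein by sulforhodamine B staining as a cytotoxicity measure; read 24 h after compound addition; fitted for both signal gain and loss against DMSO baseline.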 As to conditions: primary human keratinocytes with fibroblasts. Put shortly:
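Keratinocytes co-cultured with foreskin fibroblasts (human primary); chemical added, 24 h; fix 10% TCA, stain 0.1% SRB, A560. Bidirectional fit vs DMSO.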

Read-out in experiment [9]: Interleukin-1 alpha (IL1a), IL1A (gene 3552)
Put plainly: BSK_KF3CT_IL1a: BioMAP Diversity Plus: KF3CT Assay for Interleukin-1 alpha (IL1a) Biomarker Activity (AID 2283070). To be noted: primary human keratinocytes with fibroblasts; actives raise or lower the signal. Put shortly: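 Chemicals were dosed onto co-cultured human keratinocytes and foreskin fibroblasts, IL-1a was quantified by ELISA at 24 h, and activity was fitted in both directions relative to DMSO controls.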

Read-out in experiment [10]: TIMP metallopeptidase inhibitor 2 (TIMP2), TIMP2 (gene 7077)
Put plainly: BSK_KF3CT_TIMP2: BioMAP Diversity Plus: KF3CT Assay for TIMP metallopeptidase inhibitor 2 (TIMP2) Biomarker Activity (AID 2283071). To be noted: primary human keratinocytes with fibroblasts; actives raise or lower the signal. The gist of the method:
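Keratinocyte–fibroblast co-culture, 24 h exposure; TIMP-2 ELISA, DMSO-normalised bidirectional fit. Parallel SRB (0.1%, TCA-fixed, 560 nm) total-protein staining gauges cytotoxicity.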

Read-out in experiment [11]: Transforming growth factor beta 1 (TGFb1), TGFB1 (gene 7040)
In words: BSK_KF3CT_TGFb1: BioMAP Diversity Plus: KF3CT Assay for Transforming growth factor beta 1 (TGFb1) Biomarker Activity (AID 2283072). As to conditions: primary human keratinocytes with fibroblasts; actives raise or lower the signal. Put shortly: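 Signal changes in either direction, relative to DMSO, define activity here. TGF-b1 is read by ELISA from a human keratinocyte-fibroblast co-culture 24 h post-dose.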

Read-out in experiment [12]: C-C motif chemokine 2 (Homo sapiens) (UniProt P13500)
In words: BSK_KF3CT_MCP1: BioMAP Diversity Plus: KF3CT Assay for Monocyte Chemoattractant Protein 1 (MCP1/CCL2) Biomarker Activity (AID 2283073). To be noted: primary human keratinocytes with fibroblasts; actives raise or lower the signal. The gist of the method: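 Human keratinocyte plus foreskin fibroblast primary co-culture exposed to chemical for 24 h. MCP-1 levels measured by ELISA. Bidirectional curve fitting relative to DMSO negative control as baseline.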

Read-out in experiment [13]: Matrix Metallopeptidase 9 (MMP9), MMP9 (gene 4318)
In words: BSK_KF3CT_MMP9: BioMAP Diversity Plus: KF3CT Assay for Matrix Metallopeptidase 9 (MMP9) Biomarker Activity (AID 2283074).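 On AC50: MMP9 protein level quantified by ELISA in the co-culture.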 To be noted: primary human keratinocytes with fibroblasts; actives raise or lower the signal. Put shortly:
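Human keratinocyte/foreskin fibroblast co-culture; compound added; 24 h; MMP-9 by ELISA; bidirectional fit vs DMSO baseline.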

Read-out in another experiment: CD40, CD40 (gene 958)
In words: BSK_LPS_CD40: BioMAP Diversity Plus: LPS Assay for CD40 Biomarker Activity (AID 2283076). To be noted: primary human HUVEC with PBMC; actives raise or lower the signal. The gist of the method: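 Primary human umbilical vein endothelial cells co-cultured with peripheral blood mononuclear cells, LPS-stimulated, were dosed with chemical and read 24 h later. CD40 levels were measured by ELISA and fitted bidirectionally against DMSO as negative control and baseline.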

Read-out in experiment [14]: E-selectin (Homo sapiens) (UniProt P16581)
In words: BSK_LPS_Eselectin: BioMAP Diversity Plus: LPS Assay for Eselectin Biomarker Activity (AID 2283077). To be noted: primary human HUVEC with PBMC; actives raise or lower the signal. The gist of the method: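 Human umbilical vein endothelial cells co-cultured with peripheral blood mononuclear cells under LPS stimulation; E-selectin measured by ELISA 24 h after chemical dosing. Activity fitted bidirectionally against DMSO as negative control and baseline.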

Read-out in experiment [15]: Interleukin-8 (IL8), CXCL8 (gene 3576)
In words: BSK_LPS_IL8: BioMAP Diversity Plus: LPS Assay for Interleukin-8 (IL8) Biomarker Activity (AID 2283078). As to conditions: primary human HUVEC with PBMC; actives raise or lower the signal. Put shortly: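 Human umbilical vein endothelial cells co-cultured with PBMC were stimulated with LPS; IL-8 levels were measured by ELISA 24 h after chemical dosing. Activity was fitted bidirectionally against DMSO as negative control and baseline.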

Experiment [16] is described as follows: BSK_LPS_SRB: Viability Assessment in the BioMAP Diversity Plus: LPS Assay (AID 2283079).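 Further: total protein by sulforhodamine B absorbance as a cytotoxicity measure; measured one day after compound addition; fitted in both directions against DMSO so loss or gain of signal counts.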 To be noted: primary human HUVEC with PBMC. Put shortly: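 Human umbilical vein endothelial cells co-cultured with PBMC (LPS system) were dosed for 24 h. Total protein was stained with 0.1% sulforhodamine B after 10% TCA fixation, read at 560 nm, and fitted bidirectionally against DMSO baseline.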

Read-out in experiment [17]: Interleukin-1 alpha (IL1a), IL1A (gene 3552)
Put plainly: BSK_LPS_IL1a: BioMAP Diversity Plus: LPS Assay for Interleukin-1 alpha (IL1a) Biomarker Activity (AID 2283080). As to conditions: primary human HUVEC with PBMC; actives raise or lower the signal. The gist of the method:
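Human umbilical vein endothelial cells co-cultured with peripheral blood mononuclear cells were LPS-stimulated and exposed to test chemicals for 24 h. IL-1 alpha was quantified by ELISA, with bidirectional curve fitting against DMSO as the negative control and baseline.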

Read-out in experiment [18]: Monocyte Chemoattractant Protein-1 (MCP1), CCL2 (gene 6347)
Put plainly: BSK_LPS_MCP1: BioMAP Diversity Plus: LPS Assay for Monocyte Chemoattractant Protein-1 (MCP1) Biomarker Activity (AID 2283081).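 On AC50: co-culture stimulated with LPS; secreted MCP-1 protein quantified by ELISA in culture supernatant.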 To be noted: primary human HUVEC with PBMC; actives raise or lower the signal. Put shortly:
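HUVEC plus PBMC co-culture (human primary cells, LPS system) exposed to test chemical for 24 h; MCP-1 measured by ELISA. Bidirectional curve fitting against DMSO baseline; parallel SRB total-protein staining flags overt cytotoxicity.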

Read-out in experiment [19]: urokinase plasminogen activator (uPA), PLAU (gene 5328)
Put plainly: BSK_KF3CT_uPA: BioMAP Diversity Plus: KF3CT Assay for urokinase plasminogen activator (uPA) Biomarker Activity (AID 2283075). To be noted: primary human keratinocytes with fibroblasts; actives raise or lower the signal. The gist of the method:
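ELISA readout of uPA, analyzed for signal gain or loss relative to DMSO, from a human primary keratinocyte–foreskin fibroblast co-culture measured 24 h after chemical treatment.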

E-selectin (Homo sapiens), sequence (P16581 whole entry, looked up): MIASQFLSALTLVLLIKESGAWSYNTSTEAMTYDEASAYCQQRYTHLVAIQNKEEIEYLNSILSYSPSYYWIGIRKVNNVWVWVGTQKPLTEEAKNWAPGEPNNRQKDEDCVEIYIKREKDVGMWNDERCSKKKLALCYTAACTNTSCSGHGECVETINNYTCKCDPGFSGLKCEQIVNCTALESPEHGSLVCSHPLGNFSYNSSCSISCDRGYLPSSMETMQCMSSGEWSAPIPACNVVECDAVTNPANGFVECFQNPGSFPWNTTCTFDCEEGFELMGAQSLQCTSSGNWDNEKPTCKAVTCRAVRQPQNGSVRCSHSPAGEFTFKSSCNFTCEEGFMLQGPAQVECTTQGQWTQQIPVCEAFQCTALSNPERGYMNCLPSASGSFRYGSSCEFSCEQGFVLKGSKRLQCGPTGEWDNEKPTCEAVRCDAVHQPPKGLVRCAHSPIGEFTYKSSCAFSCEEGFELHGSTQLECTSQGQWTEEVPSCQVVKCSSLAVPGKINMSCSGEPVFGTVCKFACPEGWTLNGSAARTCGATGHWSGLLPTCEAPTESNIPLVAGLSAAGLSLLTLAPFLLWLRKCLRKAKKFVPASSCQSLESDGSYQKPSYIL

In the case of `Clc1ccccc1C(c1ccccc1)(c1ccccc1)n1ccnc1`, the concentration at half-maximal activity (AC50) was 9.85 µM (active) in [1]; 8.88 µM (active) in [2]; 7.77 µM (active) in experiment [3]; 8.14 µM (active) in experiment [4]; 5.57 µM (active) in experiment [5]; 11.5 µM (active) in experiment [6]. The AC50 was 8.61 µM (active) in experiment [7]; 5.3 µM (active) in [8]; 10.4 µM (active) in [9]; 10 µM (active) in experiment [10]; 6.57 µM (active) in experiment [11]; 7.25 µM (active) in [12]. Moreover, the AC50 in experiment [13] is 5.43 µM (active); in the experiment with CD40, CD40 (gene 958), 14.7 µM (active); in experiment [14], 30.7 µM (active); in [15], 30.9 µM (active); in experiment [16], 23.1 µM (active); in experiment [17] it was 30.5 µM (active). Further, the AC50 in experiment [18] was 29.7 µM (active).
As for `CN(C[C@@H](CC[N+]12CCC(C3CCCCC3)(CC1)CC2)c1ccc(Cl)c(Cl)c1)C(=O)c1cc(C(F)(F)F)cc(C(F)(F)F)c1`, the AC50 in [1] was 7.05 µM (active); in experiment [2], 10.3 µM (active); in [3], 7.58 µM (active); in experiment [4], 7.41 µM (active); in experiment [5], 5.56 µM (active); in [6] it was 12.3 µM (active). Further, the AC50 in experiment [7] was 7.78 µM (active); in [8], 6.58 µM (active); in [9], 11.2 µM (active); in [10], 7.76 µM (active); in experiment [11] it was 7.34 µM (active); in experiment [12] it was 9.72 µM (active). For the same compound, the AC50 in experiment [13] was 7.39 µM (active); in the experiment with CD40, CD40 (gene 958), 19.1 µM (active); in experiment [14] it was 26.4 µM (active); in [15] it was 24.8 µM (active); in experiment [16] it was 24.6 µM (active); in [17], 18.4 µM (active). Also, in [18], the AC50 was 23.4 µM (active).
`CN1C(=O)CC[C@H]1c1cccnc1`: the result in [1], in experiment [2], in experiment [3], in experiment [4], in experiment [5] and in experiment [6] was inactive. For the same compound, the result in experiment [7], in experiment [8], in experiment [9], in experiment [10], in experiment [11] and in [12] was inactive. Moreover, the outcome in [13] was “inactive”; in [19] it was “inactive”; in the experiment with CD40, CD40 (gene 958), “inactive”; in [14], “inactive”; in [15], “inactive”; in experiment [16] it was “inactive”. The result in experiment [17] and in [18] was inactive.
Take `CCCCOC(=O)c1ccc(O)cc1`: the outcome in experiment [1], in experiment [2], in experiment [3], in experiment [4], in [5] and in [6] was inactive. Also, the result in experiment [7], in experiment [8], in experiment [9], in experiment [10], in [11] and in [12] was inactive. In addition, the outcome in experiment [13] is “inactive”; in [19], “inactive”; in the experiment with CD40, CD40 (gene 958), “inactive”; in [14] it was “inactive”; in [15], “inactive”; in [16], “inactive”. Besides, the result in [17] and in [18] was inactive.
Consider `CCCC(=O)OCCC(C)C`, for which the result in [1], in experiment [2], in [3], in [4], in experiment [5] and in [6] was inactive. In addition, the result in experiment [7], in [8], in experiment [9], in experiment [10], in experiment [11] and in experiment [12] was inactive. For the same compound, the outcome in experiment [13] is “inactive”; in experiment [19], “inactive”; with CD40, CD40 (gene 958) it was “inactive”; in [14] it was “inactive”; in [15], “inactive”; in [16], “inactive”. Moreover, the result in [17] and in experiment [18] was inactive.
